Values joined by “and” are separate entries in the source; they are usually repeats but may differ in a detail not shown here. Equal entries are not always repeated. Records with an inconclusive call do not appear. A call without a number means that no potency is given here. Some structures have more than one record in an assay (separate samples or runs), and their calls can disagree. Active and inactive are the calls of the source. Unless noted, calls come from the whole dose curve; as a rule, active = well fitted curve in the direction sought with a large enough effect; inconclusive = small, poorly fitted or top-dose-only effect, or another doubt; inactive = no such curve, though single readings can be large; an effect the other way counts as inactive or inconclusive.
Legend:
[1] = target: Cytochrome P450 2D6 (Homo sapiens) (UniProt P10635); test: Cytochrome P450 family 2 subfamily D member 6 (CYP2D6) small molecule antagonists: luciferase biochemical (cell-free) qHTS assay (AID 1645840; active = well fitted curve in the direction sought with a large enough effect in the repeat runs; an effect the other way counts as inactive or inconclusive; note: nearly all actives have a fitted effect of over 55% in size; note: potency is the fitted concentration of half-maximal effect); details: P450-Glo CYP2D6 enzyme, luciferin luminescence, 1 h; series mostly up to 57.4 µM
Method in brief: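 P450-Glo luminescent screen: recombinant CYP2D6 enzyme–proluciferin substrate mix preincubated with compound 10 min at room temperature, then NADPH regeneration added for 1 h at room temperature. Detection reagent added for 20 min; luciferin light read as relative luminescence units.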

[2] = target: Cytochrome P450 2C9 (Homo sapiens) (UniProt P11712); test: Cytochrome P450 family 2 subfamily C member 9 (CYP2C9) small molecule antagonists: luciferase biochemical (cell-free) qHTS assay (AID 1645842; active = well fitted curve in the direction sought with a large enough effect in the repeat runs; an effect the other way counts as inactive or inconclusive; note: nearly all actives have a fitted effect of over 55% in size; note: potency is the fitted concentration of half-maximal effect); details: P450-Glo CYP2C9 enzyme assay, luciferin luminescence; series mostly up to 57.4 µM
Method in brief: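 Luminescence, after 20 min with luciferin detection reagent, reflected CYP2C9 turnover during a 1 h NADPH-driven reaction at 37C. Enzyme-substrate mix contained 0.4% bovine serum albumin and was preincubated with compound 10 min at room temperature.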

Papain (Carica papaya) = Papain (Carica papaya) (UniProt P00784); test: Primary qHTS assay for inhibitors of the protease papain (AID 1645873); details: papain Z-FR-AMC cleavage, AMC fluorescence; series mostly up to 49.8 µM;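 note: papain turnover of Z-FR-AMC read as the AMC fluorescence gain over 10 min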; note: potency is the fitted concentration of half-maximal effect
[3] = Primary qHTS for inhibitors of nuclear receptor binding SET domain protein 2 (NSD2) in an isogenic RCH-ACV NSD2 p.E1099K mutant (9B) (AID 1645876); details: RCH-ACV NSD2 E1099K (9B) viability, CellTiter-Glo, 72 h; series mostly up to 44.9 µM; note: nearly all actives have a fitted effect of over 70% in size; note: potency is the fitted concentration of half-maximal effect
[4] = Primary qHTS for inhibitors of nuclear receptor binding SET domain protein 2 (NSD2) in an RCH-ACV wild type WT cells (2C) (AID 1645877); details: RCH-ACV (leukaemia line) NSD2 WT (2C) viability, CellTiter-Glo, 72 h; series mostly up to 44.9 µM; note: nearly all actives have a fitted effect of over 70% in size; note: potency is the fitted concentration of half-maximal effect
[5] = target: Cytochrome P450 3A4 (Homo sapiens) (UniProt P08684); test: Cytochrome P450 family 3 subfamily A member 4 (CYP3A4) small molecule antagonists: luciferase qHTS assay (AID 1645841; active = well fitted curve in the direction sought with a large enough effect in the repeat runs; an effect the other way counts as inactive or inconclusive; note: potency is the fitted concentration of half-maximal effect; nearly all actives have a fitted effect of over 45% in size); details: P450-Glo CYP3A4 enzyme assay, luciferin luminescence; series mostly up to 57.4 µM
Method in brief: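 P450-Glo CYP3A4 enzyme with proluciferin substrate preincubated 10 min with compound at room temperature, then NADPH regeneration 1 h. Luciferin detection reagent added for 20 min; luminescence recorded. Ketoconazole positive control.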

[6] = target: N-terminal Xaa-Pro-Lys N-methyltransferase 1 (Homo sapiens) (UniProt Q9BV86); test: Confirmatory qHTS for Inhibitors of N-terminal methyltransferase 1 (NTMT1): MTaseGlo Assay (AID 1645874); details: NTMT1 enzyme, MTase-Glo SAH luminescence; series mostly up to 100 µM;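 note: luminescence from SAH made as NTMT1 methylates SPKRIA peptide using SAM; nearly all actives have a fitted effect of over 65% in size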
Method in brief: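 Luminescent MTase-Glo read-out of SAH. 125 nM NTMT1, 100 uM SAM, 1 uM SPKRIA substrate, 30 min RT reaction after 15 min compound preincubation. Normalized to no-enzyme and DMSO controls; Hill fit.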

Chain of Cytochrome P450 2D6 (Homo sapiens) (P10635 whole entry, looked up): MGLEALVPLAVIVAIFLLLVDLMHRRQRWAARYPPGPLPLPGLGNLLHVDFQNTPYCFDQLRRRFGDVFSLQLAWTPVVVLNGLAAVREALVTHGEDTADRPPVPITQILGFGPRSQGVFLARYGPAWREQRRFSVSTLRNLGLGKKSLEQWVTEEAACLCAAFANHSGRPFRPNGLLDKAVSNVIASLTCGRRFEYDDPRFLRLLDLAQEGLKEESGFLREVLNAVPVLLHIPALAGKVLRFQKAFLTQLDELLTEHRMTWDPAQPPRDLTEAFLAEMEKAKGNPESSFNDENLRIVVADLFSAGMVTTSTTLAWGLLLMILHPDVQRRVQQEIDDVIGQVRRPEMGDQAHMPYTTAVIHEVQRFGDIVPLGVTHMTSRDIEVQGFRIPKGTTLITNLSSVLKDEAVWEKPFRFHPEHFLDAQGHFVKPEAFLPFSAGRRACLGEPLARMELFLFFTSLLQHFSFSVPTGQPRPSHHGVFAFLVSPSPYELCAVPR
Chain of Papain (Carica papaya) (P00784 whole entry, looked up, the tested form may be a part): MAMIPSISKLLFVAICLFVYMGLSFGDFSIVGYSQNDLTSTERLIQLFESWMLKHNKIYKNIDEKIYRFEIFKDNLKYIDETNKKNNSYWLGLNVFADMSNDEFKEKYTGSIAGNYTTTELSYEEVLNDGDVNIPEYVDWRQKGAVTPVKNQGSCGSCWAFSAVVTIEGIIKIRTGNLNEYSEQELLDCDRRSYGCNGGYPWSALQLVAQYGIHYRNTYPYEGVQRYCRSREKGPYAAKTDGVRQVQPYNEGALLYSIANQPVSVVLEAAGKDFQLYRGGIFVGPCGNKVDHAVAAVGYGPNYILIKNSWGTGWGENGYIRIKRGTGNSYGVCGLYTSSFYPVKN
Chain of Cytochrome P450 2C9 (Homo sapiens) (P11712 whole entry, looked up): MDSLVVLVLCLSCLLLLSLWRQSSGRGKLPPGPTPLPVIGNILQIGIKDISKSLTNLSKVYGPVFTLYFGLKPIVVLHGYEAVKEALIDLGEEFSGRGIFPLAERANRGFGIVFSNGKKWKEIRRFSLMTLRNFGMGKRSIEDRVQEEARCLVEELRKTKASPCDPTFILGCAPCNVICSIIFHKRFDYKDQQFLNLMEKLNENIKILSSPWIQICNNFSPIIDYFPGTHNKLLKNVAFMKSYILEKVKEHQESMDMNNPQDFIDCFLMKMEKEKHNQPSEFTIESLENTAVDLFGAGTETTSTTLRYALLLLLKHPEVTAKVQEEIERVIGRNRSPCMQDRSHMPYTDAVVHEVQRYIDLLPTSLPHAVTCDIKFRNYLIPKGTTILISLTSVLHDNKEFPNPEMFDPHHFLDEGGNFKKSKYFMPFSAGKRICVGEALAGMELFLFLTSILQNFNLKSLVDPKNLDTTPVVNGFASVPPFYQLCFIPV
Chain of Cytochrome P450 3A4 (Homo sapiens) (P08684 whole entry, looked up): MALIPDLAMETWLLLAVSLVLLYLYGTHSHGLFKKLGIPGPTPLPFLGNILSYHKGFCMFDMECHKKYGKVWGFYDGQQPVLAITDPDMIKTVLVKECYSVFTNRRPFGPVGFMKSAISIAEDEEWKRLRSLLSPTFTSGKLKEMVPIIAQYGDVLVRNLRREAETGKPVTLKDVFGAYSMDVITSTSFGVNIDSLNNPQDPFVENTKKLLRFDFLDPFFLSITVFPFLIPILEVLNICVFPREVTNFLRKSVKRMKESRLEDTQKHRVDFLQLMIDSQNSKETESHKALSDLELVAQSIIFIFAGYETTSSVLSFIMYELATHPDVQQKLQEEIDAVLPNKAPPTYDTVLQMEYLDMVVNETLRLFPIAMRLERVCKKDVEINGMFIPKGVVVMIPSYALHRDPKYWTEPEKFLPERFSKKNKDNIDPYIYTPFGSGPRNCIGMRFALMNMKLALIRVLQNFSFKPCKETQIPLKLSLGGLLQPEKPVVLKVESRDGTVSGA
Chain of N-terminal Xaa-Pro-Lys N-methyltransferase 1 (Homo sapiens) (Q9BV86 whole entry, looked up): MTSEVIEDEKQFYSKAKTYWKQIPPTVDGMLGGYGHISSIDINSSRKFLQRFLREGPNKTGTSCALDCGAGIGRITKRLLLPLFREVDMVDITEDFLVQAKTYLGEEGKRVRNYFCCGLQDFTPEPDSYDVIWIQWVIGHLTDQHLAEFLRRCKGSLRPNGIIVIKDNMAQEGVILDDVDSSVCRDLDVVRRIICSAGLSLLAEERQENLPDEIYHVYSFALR

| SMILES | Potency [1] | Potency [2] | Potency (Papain (Carica papaya)) | Potency [3] | Potency [4] | Potency [5] | Potency [6] |
| --- | --- | --- | --- | --- | --- | --- | --- |
| NC(=O)c1cnccn1 | inactive | inactive | inactive | inactive | inactive |  |  |
| Cc1ccc2c(c1)C(=O)[C@@]1(O)CCN(c3ccccc3)C1=N2 | inactive |  |  |  |  |  |  |
| CC(C)NCC(O)COc1ccc(COCCOC(C)C)cc1 (configuration not stated) | inactive | inactive | inactive | inactive |  |  |  |
| CN(C)C(=O)c1ccc(S(=O)(=O)c2ccc(NC(=O)[C@@](C)(O)C(F)(F)F)c(Cl)c2)cc1 | inactive | 6.74 µM (active) |  |  |  |  |  |
| CCCc1nn(C)c2c(=O)[nH]c(-c3cc(S(=O)(=O)N4CCN(C)CC4)ccc3OCC)nc12 | inactive | 13.5 µM (active) | inactive | inactive | 10.6 µM (active) and inactive |  |  |
| Cc1ccc(N(CC2=NCCN2)c2cccc(O)c2)cc1 | 0.309 µM (active) | inactive | inactive | inactive |  |  |  |
| Nc1nc2c(ncn2COCCO)c(=O)[nH]1 | inactive | inactive | inactive | inactive | inactive |  |  |
| OC[C@H](Cc1ccccc1)Nc1nc(Oc2ccc3c(c2)CCC3)nc2c1ncn2Cc1ccc(-c2ccccc2)cc1 | inactive |  |  |  |  |  |  |
| COc1ccc([C@@H]2CC(=O)c3c(O)cc(O[C@@H]4O[C@H](CO[C@@H]5O[C@@H](C)[C@H](O)[C@@H](O)[C@@H]5O)[C@@H](O)[C@H](O)[C@@H]4O)cc3O2)cc1O | inactive | inactive |  |  |  |  |  |
| CC(C)(C)NCC(O)c1ccc(O)c(CO)c1 (configuration not stated) | inactive | inactive | inactive | inactive |  |  |  |
| CCOC(=O)C1=C[C@]2(CC)CCCN3CCc4c(n1c1ccccc41)[C@@H]32 | 4.9 µM (active) |  |  |  |  |  |  |
| OC(CN1CCC(Cc2ccc(F)cc2)CC1)c1ccc(Cl)cc1 (configuration not stated) | 15.5 nM (active) and 53.5 nM (active) | inactive | inactive | inactive |  |  |  |
| Cc1[nH]c(=O)c(C#N)cc1-c1ccncc1 | inactive | 29.9 µM (active) | inactive | inactive | inactive |  |  |
| CCOc1cc(C(=O)Nc2ccc(Cl)c(-c3nc4ccccc4[nH]3)c2)cc(OCC)c1OCC | inactive | inactive |  |  |  |  |  |
| OC(CCN1CCCCC1)(c1ccccc1)C1CC2C=CC1C2 (configuration not stated) | 1.23 µM (active) | inactive | inactive | inactive | inactive |  |  |
| Cn1cnc([N+](=O)[O-])c1Sc1ncnc2nc[nH]c12 | inactive | inactive | inactive | 959 nM (active) and 1.19 µM (active) and 4.17 µM (active) | 1.35 µM (active) and 944 nM (active) and 3.72 µM (active) |  |  |
| CC[C@@H](C)[C@H](NC(=O)[C@H](CC1CCCCC1)NC(=O)c1ccno1)C(=O)N1CCC2(CCc3ccccc32)CC1 | inactive | inactive |  | inactive |  |  |  |
| CC(=O)Oc1ccccc1C(=O)O | 15.5 µM (active) | inactive | inactive | inactive |  |  |  |
| NCCc1ccc(O)c(O)c1 | inactive | inactive | inactive | inactive and 23.5 µM (active) | inactive |  |  |
| CN(C(=O)c1ccc(F)cc1C(F)(F)F)C1CCN(c2nnc(-c3ccnn3C)c3ccccc23)CC1 | inactive |  |  |  |  |  |  |
| CC(c1cc2ccccc2s1)N(O)C(N)=O (configuration not stated) | inactive |  |  | inactive | inactive | 13.8 µM (active) |  |
| C[C@]12CCC(=O)C=C1CC[C@@H]1[C@@H]2[C@@H](O)C[C@@]2(C)[C@H]1CC[C@]2(O)C(=O)CO | inactive | inactive | inactive | inactive | 1.68 µM (active) and 296 nM (active) |  |  |
| O=c1[nH]cnc2[nH]ncc12 | inactive | inactive | inactive | inactive | inactive |  |  |
| CNC[C@H](O)c1cccc(O)c1 | inactive | inactive | inactive | inactive | inactive |  |  |
| CC(C[N+](C)(C)C)OC(N)=O (configuration not stated) | inactive | inactive | inactive | inactive | inactive |  |  |
| CCCC(CCC)C(=O)O | inactive | inactive | inactive | inactive | inactive |  |  |
| O=C1CCC(N2C(=O)c3ccccc3C2=O)C(=O)N1 (configuration not stated) | 15.5 µM (active) | inactive | inactive | inactive | inactive |  |  |
| CCn1cc(C(=O)O)c(=O)c2cc(F)c(N3CCNC(C)C3)c(F)c21 (configuration not stated) | inactive | inactive | 15.8 µM (active) | inactive | inactive |  |  |
| Clc1ccc(Nc2nnc(Cc3ccncc3)c3ccccc23)cc1 | 0.0174 µM (active) | 0.049 µM (active) |  | 15 µM (active) and 9.34 µM (active) | 13.3 µM (active) and 8.33 µM (active) |  | inactive |

Source: PubChem BioAssay (NCATS)
